Shown are actives, neighbours in structure and some others; about 2.4% of the full set was active somewhere.
CHT PAM = allosteric activators of human choline transporter CHT; B-score at 10 µM; CHT-expressing cells, membrane potential dye, choline EC20; stronger effect = higher value; LV-AA mutant CHT in HEK293 cells; actives 0.49% (n = 310,000); Q9GZV3;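 active means initial fluorescence not abnormally high and integrated response B-score, plate-corrected, over 3 SD above library mean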
Target sequence (Q9GZV3 whole entry, looked up): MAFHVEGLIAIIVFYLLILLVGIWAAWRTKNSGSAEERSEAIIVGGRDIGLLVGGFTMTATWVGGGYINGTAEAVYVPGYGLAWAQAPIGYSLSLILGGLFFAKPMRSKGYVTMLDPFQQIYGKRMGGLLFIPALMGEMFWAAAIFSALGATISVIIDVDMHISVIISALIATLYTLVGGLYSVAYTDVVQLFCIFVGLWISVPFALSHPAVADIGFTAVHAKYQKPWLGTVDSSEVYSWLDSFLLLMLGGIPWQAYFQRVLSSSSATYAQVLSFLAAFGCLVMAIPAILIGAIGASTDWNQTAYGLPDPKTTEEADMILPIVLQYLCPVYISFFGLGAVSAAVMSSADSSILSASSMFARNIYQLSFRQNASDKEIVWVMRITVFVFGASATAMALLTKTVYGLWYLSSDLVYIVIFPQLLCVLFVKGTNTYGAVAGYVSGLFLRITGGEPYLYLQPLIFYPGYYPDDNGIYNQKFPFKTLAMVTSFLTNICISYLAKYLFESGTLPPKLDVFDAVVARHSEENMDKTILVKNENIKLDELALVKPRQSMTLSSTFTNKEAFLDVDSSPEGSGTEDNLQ
TMEM16A inh = mouse TMEM16A channel inhibition, primary screen; normalized B-score (activity score, 25-100; higher = stronger inhibition) at 10 µM; actives 1.2% (n = 310,000); Q8BHY3; AID 588511; HEK293 TMEM16A/YFP iodide influx fluorescence, ionomycin;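 active means ratio plate-corrected score three or more library SD toward inhibition, starting fluorescence score within five deviations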;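 further: score derived from kinetic fluorescence span divided by baseline fluorescence per well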
CHT block = inhibits the human high affinity choline transporter; B-score at 10 µM; actives 0.86% (n = 310,000); Q9GZV3; CHT-expressing cells, membrane potential dye, choline response; stronger effect = lower value;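 active means B-score over 3 SD under the library average, and starting fluorescence ratio not unusually high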;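 further: choline stimulus applied at its EC90 after an EC20 pre-addition; B-score computed on integrated fluorescence ratio after choline addition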
TMEM16A act = activators or potentiators of mouse TMEM16A chloride channel | B-score at 10 µM | Q8BHY3 | actives 0.3% (n = 340,000) | AID 623877 | HEK293 TMEM16A/YFP-H148Q/I152L, iodide quench fluorescence; stronger effect = lower value;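 active means fluorescence-ratio B-score plate-corrected deviation score at least 3 library SD below zero, with starting fluorescence score within 5 deviations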;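 further: channel opened by trigger with iodide after compound preincubation; score built on the fluorescence ratio of max minus min over baseline; more negative score means more quench and so TMEM16A activation or potentiation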
CHT block conf = human CHT inhibition, confirmatory screen. shares compounds with CHT block. CHT-expressing cells, choline membrane potential dye; LV-to-AA substituted CHT, HEK293 cells. CHT activity remaining % of control (stronger effect = lower value), % at 10 µM. actives 70% (n = 2,400). AID 493221;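 active means choline transporter activity left, mean of duplicates at 10 µM, below buffer-only control mean minus 3 SD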;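 further: depolarization triggered by choline at its EC90 following an EC20 pre-addition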
HEK293 CHT ctr = CHT inhibitor counter-screen hit in parental HEK293 cells | membrane potential dye, choline response; active = decrease or increase beyond buffer ±3SD | shares compounds with CHT block | membrane potential ratio readout (active if shifted either direction beyond buffer ±3SD; no single direction) at 10 µM | AID 493222 | actives 4% (n = 2,400);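 further: parental cells lack the transporter so any hit is non-specific; ratio is peak minus trough fluorescence over baseline after EC90 choline challenge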
Hits are given with their value.

Screening Cc1ccc(-c2noc(CNc3ccccc3)n2)cc1 returned CHT PAM inactive, TMEM16A inh inactive, CHT block -5.8, TMEM16A act inactive, CHT block conf 44% and HEK293 CHT ctr inactive.
Screening Cc1cc(N(CCO)CCO)ccc1N=Nc1cc(F)ccc1F returned CHT PAM inactive, TMEM16A inh inactive, CHT block -5.4, TMEM16A act inactive, CHT block conf 56% and HEK293 CHT ctr inactive.
C#CC[N+]1(CC#Cc2ccc(C)cc2)CCCCC1 was read as CHT PAM inactive, TMEM16A inh inactive, CHT block -7, TMEM16A act inactive, CHT block conf 43% and HEK293 CHT ctr inactive.
`Cc1ccc(C)c(Nc2c([N+](=O)[O-])cc(C(=O)N3CC(=O)Nc4ccccc43)cc2[N+](=O)[O-])c1` gave CHT PAM inactive, TMEM16A inh inactive, CHT block -5.9, TMEM16A act inactive, CHT block conf inactive and HEK293 CHT ctr inactive.
For CCCCCCCC(=O)N1CCN(c2cc3c(cc2F)c(=O)c(C(=O)O)cn3CC)CC1 the results were CHT PAM inactive, TMEM16A inh inactive, CHT block inactive and TMEM16A act inactive.
C=C(C)COc1ccc(-c2[nH]ncc2-c2ccc(Br)cc2)c(O)c1 was read as CHT PAM inactive, TMEM16A inh inactive, CHT block -5.5, TMEM16A act inactive, CHT block conf inactive and HEK293 CHT ctr inactive.
For Nn1c(Cc2ccccc2F)nnc1SCC(=O)Nc1cccc(S(=O)(=O)NC2=NCCCCC2)c1 the results were CHT PAM inactive, TMEM16A inh inactive, CHT block -6.1, TMEM16A act inactive, CHT block conf inactive and HEK293 CHT ctr inactive.
For O=[N+]([O-])c1c(Nc2ccccc2O)cc(Cl)c2nonc12 the results were CHT PAM inactive, TMEM16A inh 100, CHT block -8.5, TMEM16A act inactive, CHT block conf 38% and HEK293 CHT ctr inactive.
Screening CCC(C)C(NC(=O)C1CCC(C)CC1)C(=O)Nc1ccc(OC)cc1OC (stereo not given) returned CHT PAM inactive, TMEM16A inh inactive, CHT block inactive and TMEM16A act inactive.
Screening Cc1ccc(S(=O)(=O)N2[C@@H](c3ccc(Cl)cc3)C(C(=O)O)=CC[C@H]2c2ccc(Cl)c(Cl)c2)cc1 returned CHT PAM inactive, TMEM16A inh 100, CHT block -6.2, TMEM16A act inactive, CHT block conf 65% and HEK293 CHT ctr inactive.
CC[C@H](C)[C@H](NC(=O)c1ccc(Cl)cc1)C(=O)OCC(=O)c1ccc2c(c1)NC(=O)CO2 was read as CHT PAM inactive, TMEM16A inh inactive, CHT block -5.7, TMEM16A act inactive, CHT block conf 32% and HEK293 CHT ctr inactive.
Screening COc1ccc(/C=C/C(=O)c2ccc(C(=O)/C=C/c3ccc(OC)c(OC)c3)cc2)cc1OC returned TMEM16A act inactive.
For Nc1ncnc2c1ncn2[C@@H]1O[C@H](CO)[C@@H](O)[C@@H]1O the results were CHT PAM inactive, TMEM16A inh inactive, CHT block inactive and TMEM16A act inactive.
`Cc1ccc2c(c1)C1CN(C)CCC1N2C(=O)c1ccccc1NS(=O)(=O)c1cccc(C(F)(F)F)c1` (stereo not given) gave CHT PAM inactive, TMEM16A inh inactive, CHT block -6.9, TMEM16A act inactive, CHT block conf 37% and HEK293 CHT ctr inactive.
`CC(C)CC(=O)Nc1nc(=S)ss1` gave CHT PAM inactive, TMEM16A inh 100, CHT block -6.8, TMEM16A act inactive, CHT block conf 40% and HEK293 CHT ctr inactive.
For CC(C)N(C)Cc1cn(C)nc1-c1ccc(Oc2ccccc2)cc1 the results were CHT PAM inactive, TMEM16A inh inactive, CHT block inactive and TMEM16A act inactive.
`CCCC(=O)NCc1ccncc1` gave CHT PAM inactive, TMEM16A inh inactive and CHT block inactive.
For Brc1ccc(Oc2ncc(CN3CCOCC3)s2)cc1 the results were CHT PAM inactive, TMEM16A inh inactive, CHT block inactive and TMEM16A act inactive.
Screening C=CCNC(=S)NNC(=O)c1ccc(=O)n(Cc2ccc(Cl)cc2Cl)c1 returned CHT PAM inactive, TMEM16A inh inactive, CHT block inactive and TMEM16A act inactive.
Screening Cc1ccccc1NC(=O)OCc1cccnc1Sc1ccc(Cl)cc1 returned CHT PAM inactive, TMEM16A inh inactive, CHT block inactive and TMEM16A act inactive.
Screening Cc1cccc(C)c1NC(=O)c1c[nH]c2ccccc12 returned CHT PAM inactive, TMEM16A inh inactive and CHT block inactive.
`O=C(CN1C(=O)C(=O)N(Cc2ccccc2)C1=O)c1ccc[nH]1` gave TMEM16A act inactive.
CCC1C(=O)N(c2nc(C)cc(C)n2)N=C1C (stereo not given) was read as CHT PAM inactive, TMEM16A inh inactive, CHT block inactive and TMEM16A act inactive.
O=c1c2ccccc2nc(SCc2ccncc2)n1CC1CCCO1 (stereo not given) was read as CHT PAM inactive, TMEM16A inh inactive, CHT block -5, TMEM16A act inactive, CHT block conf 38% and HEK293 CHT ctr inactive.
Screening O=[N+]([O-])c1ccc(O)c(C(C#Cc2ccccc2)N2CCOCC2)c1 (stereo not given) returned CHT PAM inactive, TMEM16A inh inactive, CHT block inactive and TMEM16A act inactive.
O=C(NNC(=O)C1CCN(S(=O)(=O)c2ccc(Cl)cc2)CC1)c1ccccc1O was read as CHT PAM inactive, TMEM16A inh inactive, CHT block inactive and TMEM16A act inactive.
`Nc1nc(SCC(=O)Nc2ccc([N+](=O)[O-])cc2Br)n[nH]1` gave CHT PAM inactive, TMEM16A inh inactive, CHT block inactive and TMEM16A act inactive.
`CC(=O)Nc1ccc(NC(=O)c2c(C)nn(-c3ccccc3)c2Cl)cc1C` gave CHT PAM inactive, TMEM16A inh inactive, CHT block inactive and TMEM16A act inactive.
Screening Cc1c(C#N)c(NC(=O)CCl)n(Cc2cccs2)c1C returned CHT PAM inactive, TMEM16A inh inactive, CHT block -6.1, TMEM16A act inactive, CHT block conf inactive and HEK293 CHT ctr inactive.
`CN(Cc1ccccc1)C(=O)COC(=O)COc1ccc(Cl)cc1` gave TMEM16A act inactive.
`CC(C)(C)C(=O)NNC(=O)c1cc2sccc2s1` gave CHT PAM inactive, TMEM16A inh inactive, CHT block -5.8, TMEM16A act inactive, CHT block conf inactive and HEK293 CHT ctr inactive.
CCc1ccccc1NC(=O)C1CCN(c2cnccn2)CC1 was read as CHT PAM inactive, TMEM16A inh inactive, CHT block inactive and TMEM16A act inactive.
